Values without a mark were called inactive. Records with an inconclusive call do not appear. Calls of active or inactive are those of the source. The call rests on the fitted dose curve; in most records, active means well fitted curve in the direction sought with a large enough effect in the repeat runs; inconclusive means weak or mixed curves; inactive means no such curve, though single readings can be large; an effect the other way counts as inactive or inconclusive.
Assay: qHTS assay for small molecule disruptors of the mitochondrial membrane potential (AID 720635); further: potency means the concentration at half of the fitted maximal effect
Conditions: HepG2 mitochondrial membrane potential, Mito-MPS dye ratio; series mostly up to 83.2 µM; ratio activity, negative = MMP loss: at the top concentration
Method in brief: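 HepG2 cells (2,000/well) attached overnight at 37C, then took compound for 1 hr at 37C, 5% CO2. Mito-MPS dye was added for 30 min; fluorescence was read at 490/535 nm (monomers) and 540/590 nm (aggregates).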
On the % scale 0 is the no-effect control and ±100 the full control effect.

SMILES	ratio activity, negative = MMP loss	Potency
CCCCCCCC/C=C\CCCCCCCC(=O)OCCO	14.3% [at 95.3 µM]	
COc1ccc(CCN(C)CCCN2CCc3cc(OC)c(OC)cc3CC2=O)cc1OC	-15.6%	
CC(C)(C)C1(CCc2ccc(Cl)cc2)CO1 (configuration not stated)		19.3 µM (active)
COC1CCC=CO1 (configuration not stated)	-12.6% [at 95.3 µM]	
COc1ccc(C(=O)NCc2ccc(OCCN(C)C)cc2)cc1OC	8.81%	
Cc1ccc2c(c1[N+](=O)[O-])C(=O)c1ccccc1C2=O		1.2 µM (active)
CCCCCc1ccco1		44.7 µM (active)
CCCCC(CC)COS(=O)(=O)O (configuration not stated)	-2.95%	
c1ccc(CCCc2ccncc2)cc1		10.9 µM (active)
CC(C)(C(=O)c1cccnc1)c1cccnc1	-12.8% [at 39.1 µM]	
O=C1NC(=O)c2cccc3cccc1c23		10.9 µM (active)
CC1CCCC(=O)C1=O (configuration not stated)	15.5%	
O=C(O)c1cccc(C[C@@H]2COc3ccc(OCc4nc5cc(F)ccc5s4)cc3[C@@H]2O)c1		54.5 µM (active)
COC(OC)OC	10.8%	
CCCOC(=O)c1c(Cl)c(Cl)c(Cl)c(Cl)c1C(=O)OCCC		61.1 µM (active)

Assay: qHTS assay to test for compound auto fluorescence at 590 nm (red) in HepG2 cells (AID 720674)
Conditions: HepG2 autofluorescence, red 540/590 nm, 1 h; series mostly up to 91.3 µM; fluorescence, relative to Rose Bengal: at the top concentration
Method in brief: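 Rose Bengal sodium served as the red fluorophore standard. HepG2 monolayers (overnight attachment, MEM with 10% FBS) were exposed to test compounds for 1 hr at 37 C and read at Ex 540/Em 590 nm.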

SMILES	fluorescence, relative to Rose Bengal	outcome
N[C@@H](Cc1cc(I)c(O)c(I)c1)C(=O)O	-0.0559% [at 46 µM]	
CCCCCCCC/C=C\CCCCCCCC(=O)OCCO	-0.216% [at 95.7 µM]	
COc1ccc(CCN(C)CCCN2CCc3cc(OC)c(OC)cc3CC2=O)cc1OC	-0.617% [at 46 µM]	
CC(C)(C)C1(CCc2ccc(Cl)cc2)CO1 (configuration not stated)	-0.0629%	
CC(=O)C(C)=O	0.0148%	
O=C(O)c1ccc(O)cc1O	0.172%	
COC1CCC=CO1 (configuration not stated)	0.0911%	
CCN(CC)CCOC(=O)C(c1ccccc1)c1ccccc1	-0.342% [at 46 µM]	
Cc1cccc2sc(N)nc12	0.0506% [at 95.7 µM]	
CC(=O)OCC(=O)[C@@]1(OC(C)=O)[C@@H](C)C[C@H]2[C@@H]3C[C@H](F)C4=CC(=O)C=C[C@]4(C)[C@@]3(F)[C@@H](O)C[C@@]21C	0.0454% [at 46 µM]	
COc1ccc(C(=O)NCc2ccc(OCCN(C)C)cc2)cc1OC	-0.0284% [at 46 µM]	
CC[C@@H](CO)NCCN[C@@H](CC)CO	-0.504% [at 18.6 µM]	
COc1ccc(N)c([N+](=O)[O-])c1	-0.0206%	
Cc1ccc2c(c1[N+](=O)[O-])C(=O)c1ccccc1C2=O	0.0424% [at 46 µM]	
CC(=O)N[C@@H](Cc1ccc(O)cc1)C(=O)O	-0.234% [at 46 µM]	
Cc1cn([C@H]2C[C@H](F)[C@@H](CO)O2)c(=O)[nH]c1=O	0.308% [at 46 µM]	
C1=CCC2CC=CC2C1 (configuration not stated)	-0.208%	
c1ccc(CNc2ncnc3c2ncn3C2CCCCO2)cc1 (configuration not stated)	0.0059%	
CCCCCc1ccco1	0.153%	

SMILES	fluorescence, relative to Rose Bengal	outcome
CCCCC(CC)COS(=O)(=O)O (configuration not stated)		inactive
CC1CCCO1 (configuration not stated)	0.0144%	
c1ccc(CCCc2ccncc2)cc1	0.241%	
CC(C)(C(=O)c1cccnc1)c1cccnc1	-0.433% [at 18.6 µM]	
SCCc1cnccn1	0.201%	
O=C1NC(=O)c2cccc3cccc1c23	0.242%	
CC1CCCC(=O)C1=O (configuration not stated)	0.249%	
CCC1CCC(CCC(=O)O)C1 (configuration not stated)	0.103% [at 95.7 µM]	
BrC(Br)C(Br)Br	0.0995%	
O=c1[nH]c2cc(C(F)(F)F)c(N3CCOCC3)cc2n(CP(=O)(O)O)c1=O	-0.233% [at 46 µM]	
Cc1c(C2(c3cc(Br)c(O)c(Br)c3C)OS(=O)(=O)c3ccccc32)cc(Br)c(O)c1Br	-0.142%	
O=C(O)CN1C(=O)c2cccc3cccc(c23)C1=O	0.537% [at 46 µM]	
CCCCCC	-0.0914%	
O=C(O)c1cccc(C[C@@H]2COc3ccc(OCc4nc5cc(F)ccc5s4)cc3[C@@H]2O)c1	0.454%	
COC(OC)OC	-0.359%	
O=C(O)CCC(=O)OC[C@@H](NC(=O)C(Cl)Cl)[C@H](O)c1ccc([N+](=O)[O-])cc1	0.107% [at 46 µM]	
CC(O)Cn1cnc2c1c(=O)n(C)c(=O)n2C (configuration not stated)	-0.388% [at 18.6 µM]	
CCCOC(=O)c1c(Cl)c(Cl)c(Cl)c(Cl)c1C(=O)OCCC	0.144%	

Source: PubChem BioAssay (Tox21)
